High-throughput results from PubChem BioAssay.
The list is not random: actives were taken first. Their share in the collection is about 8.7%.
G9a block: qHTS Assay for Inhibitors of Histone Lysine Methyltransferase G9a. Histone-lysine N-methyltransferase EHMT2 (Homo sapiens), Q96KQ7. G9a H3K9 monomethylation, AlphaScreen, 2 h. Potency, µM (highest dose often 102 µM), for inactives: top-dose activity, negative = inhibition, hits mostly inhibitors. 350,000 compounds, 8.8% hits. AID 504332, 2011; also: % is scaled to controls: 0 for no effect and ±100 for the full control effect; nearly all actives have a fitted effect of over 75% in size
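Signal arises when biotinylated H3K9 peptide, once monomethylated, bridges streptavidin donor and antibody-captured acceptor beads. Enzyme at 20 nM was preincubated 15 min with test compounds; peptide 500 nM and SAM 20 uM then reacted for 2 h.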
JMJD2A Tudor inh: qHTS Assay for Inhibitors of JMJD2A-Tudor Domain. Lysine-specific demethylase 4A (Homo sapiens), O75164. AlphaScreen JMJD2A-Tudor / H3K4me3 peptide binding. Potency, µM (series often up to 114 µM), for the others: at the top dose activity change, negative = inhibition, actives largely listed as inhibitors. 390,000 compounds, 4.4% hits. AID 504339, 2011; also: % is scaled to controls: 0 for no effect and ±100 for the full control effect; nearly all actives have a fitted effect of over 50% in size
Target sequence (O75164 whole entry, looked up, the tested form may be a part): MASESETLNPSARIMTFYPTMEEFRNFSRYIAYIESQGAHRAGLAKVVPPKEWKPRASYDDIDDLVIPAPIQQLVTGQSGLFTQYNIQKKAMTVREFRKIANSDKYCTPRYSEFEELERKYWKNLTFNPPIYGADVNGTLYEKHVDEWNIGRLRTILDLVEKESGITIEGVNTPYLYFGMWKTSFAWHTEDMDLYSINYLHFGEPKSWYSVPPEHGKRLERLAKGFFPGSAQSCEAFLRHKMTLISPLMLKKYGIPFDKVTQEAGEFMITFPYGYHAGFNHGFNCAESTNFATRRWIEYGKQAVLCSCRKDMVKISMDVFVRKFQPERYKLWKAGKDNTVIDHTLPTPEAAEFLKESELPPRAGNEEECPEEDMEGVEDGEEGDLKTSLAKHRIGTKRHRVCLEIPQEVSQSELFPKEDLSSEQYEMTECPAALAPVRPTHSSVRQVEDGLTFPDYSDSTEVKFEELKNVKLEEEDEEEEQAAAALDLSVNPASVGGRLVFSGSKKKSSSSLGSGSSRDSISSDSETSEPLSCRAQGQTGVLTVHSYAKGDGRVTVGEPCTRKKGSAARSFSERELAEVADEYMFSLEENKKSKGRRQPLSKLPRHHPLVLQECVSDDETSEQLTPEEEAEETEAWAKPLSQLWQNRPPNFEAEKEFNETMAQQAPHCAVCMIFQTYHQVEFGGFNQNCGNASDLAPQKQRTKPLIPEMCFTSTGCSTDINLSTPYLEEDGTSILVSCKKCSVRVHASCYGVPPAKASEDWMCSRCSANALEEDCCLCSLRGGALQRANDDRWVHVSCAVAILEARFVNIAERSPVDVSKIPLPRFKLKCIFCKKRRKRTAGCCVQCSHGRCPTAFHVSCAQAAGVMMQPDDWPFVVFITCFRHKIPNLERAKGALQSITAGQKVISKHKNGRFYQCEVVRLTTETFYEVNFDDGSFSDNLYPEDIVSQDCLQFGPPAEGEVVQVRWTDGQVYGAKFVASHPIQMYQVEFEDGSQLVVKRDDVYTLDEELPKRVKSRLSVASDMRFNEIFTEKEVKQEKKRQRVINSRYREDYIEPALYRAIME
BAZ2B inh: qHTS Assay for Inhibitors of BAZ2B; AlphaScreen BAZ2B-H3K14Ac peptide displacement; Potency, µM (doses to about 114 µM), for inactives: top-dose activity change, negative = inhibition, usual class: inhibitors; 360,000 compounds, 4.4% hits; AID 504333, 2011; also: % is scaled to controls: 0 for no effect and ±100 for the full control effect; nearly all actives have a fitted effect of over 60% in size
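BAZ2B 50 nM plus b-H3(5-23)K14Ac 50 nM, PBS pH 7.4/0.01% Tween-20, 30 min RT; compound added (max 110 uM), 30 min RT; streptavidin donor/Ni-chelate acceptor beads 10 ug/mL final, 20 min dark; AlphaScreen read.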
HP1b chromo inh: HTS for Inhibitors of HP1-beta Chromodomain Interactions with Methylated Histone Tails; Chromobox protein homolog 1 (Homo sapiens), P83916; AlphaScreen HP1-beta / biotin-H3K9me3 peptide binding; Potency, µM (top dose mostly 114 µM), for the others: at the top dose activity change, negative = inhibition, hits mostly inhibitors; 390,000 compounds, 0.56% hits; AID 540317, 2011; also: nearly all actives have a fitted effect of over 70% in size
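AlphaScreen: HP1-beta (50 nM) preformed 30 min with biotin-H3(1-18)K9me3 peptide (50 nM) in PBS pH 7.4, 0.01% Tween-20. Compound added for 30 min at RT, then streptavidin donor/nickel chelate acceptor beads (10 ug/mL) for 30 min.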
12-LOX inh: Primary qHTS assay for inhibitors of human arachidonate 12S-lipoxygenase (ALOX12): Round 2 | Polyunsaturated fatty acid lipoxygenase ALOX12 (Homo sapiens), P18054 | purified 12hLO, xylenol orange hydroperoxide absorbance | Potency, µM (titrated, usually from 108 µM), without a hit: at the top dose activity change, negative = inhibition, usual class: inhibitors | 580,000 compounds, 1.1% hits | AID 1671190, 2021; also: % is scaled to controls: 0 for no effect and ±100 for the full control effect
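Purified human 12hLO (150 nM final) in 25 mM Hepes, 0.01% Triton X-100, pH 7.0 was preincubated 15 min at room temperature with compound. Then 40 uM arachidonic acid was added, 30 min. Hydroperoxide was read by Fe-XO absorbance ratio 573/405 nm.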
Sfp inh: qHTS Assay for Inhibitors of Bacillus subtilis Sfp phosphopantetheinyl transferase (PPTase) | Biochemical Sfp PPTase activity, qHTS | Potency, µM, without a hit: largest response in the series, negative = inhibition, usual class: inhibitors | 4'-phosphopantetheinyl transferase ffp (Bacillus subtilis), Q9F4F7 | 310,000 compounds, 3.5% hits;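 also: the enzyme is Sfp with the accession as filed and its product quenches rhodamine fluorescence; 0% = enzyme reaction without inhibitor and -100% = no enzyme wells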
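Reaction rates are the 30-min fluorescence difference (ex 525, em 598 nm) in wells containing 15 nM Sfp, 5 uM rhodamine-CoA and 12.5 uM BHQ-2-YbbR at pH 7.6 with 10 mM MgCl2.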
* hit, by the source's call; ? = inconclusive; / = no result given; ! = a repeat was not active; [ ] = another dose, or the depositor's remark. Calls follow the shape of the dose curve; as a rule, active = well fitted curve in the direction sought with a large enough effect; inconclusive = small, poorly fitted or top-dose-only effect, or another doubt; inactive = no such curve, though single readings can be large; an effect the other way counts as inactive or inconclusive. Potency is read from the fitted curve at half-maximal effect.

SMILES	G9a block	JMJD2A Tudor inh	BAZ2B inh	HP1b chromo inh	12-LOX inh	Sfp inh
O=C(CC1CCCC1)NCC1CCCCC(=O)N1 (centres undefined)	/	/	/	/	-12.2%	/
COc1ccc(C(=O)N2C[C@@H](Oc3ccccc3)C[C@H]2C(=O)N2CCCC2)c(OC)c1	/	/	/	/	29.1%	/
COc1ccc(C2=CC(c3ccc(OC)c(OC)c3)n3nnnc3N2)c(OC)c1 (centres undefined)	50.1µM*	?	-28.0%	69.1%	-16.5%	-1.0%
CSc1nc2c(c(=O)[nH]c(=O)n2C)n1Cc1ccc(Cl)cc1	25.0%[0.501 µM]	-21.8%	-11.4%	?	?	20µM*
O=C1NC(=NC2CCCCC2)C2(CCCN([S+](=O)([O-])c3ccccc3)C2)N1c1cccnc1 (centres undefined)	/	/	/	/	9.1%[6.33 µM]	/
CCOC(=O)c1sc(NC(C)=O)nc1C	?	-13.4%	0.6%	?	-13.5%[57.4 µM]	56.2µM*
Cc1cn([C@H]2C[C@H](O)[C@@H](CNS(=O)(=O)N3CCCC3)O2)c(=O)[nH]c1=O	/	/	/	/	7.94µM*	/
O=C(CCS(=O)(=O)c1ccc(Br)cc1)N1CCN(c2ccc(F)cc2)CC1	50.1µM*	-9.7%	56.2µM*	14.1%	-8.5%	10.4%
COc1ccc(-c2nc3cc(NC(=O)c4ccccc4I)ccc3o2)cc1	/	/	/	/	32.2%	/
Clc1cccc(-c2ccc(/C=N/n3cnnc3)o2)c1	4.7%[12.7 µM]	-21.5%	-8.7%	-1.1%	-12.9%	-20.7%
Cc1ccc2c(c1)Oc1ccc(S(=O)(=O)N(C)c3ccc(C)c(C)c3)cc1C(=O)N2	/	/	/	/	-9.5%	/
CN(CCOc1ccccc1)CC1CCCO1 (centres undefined)	/	/	/	/	36.7%	/
O=C(N/N=C/c1ccccc1O)c1cc[n+]([O-])cc1	-4.0%	35.5µM*	20µM*	66.1%	36.8%	15.1%
CCn1c(=O)n(CC)c2cc(N3CCCC3)c(NC(=O)c3ccc(F)cc3)cc21	44.7µM*	-21.0%	?	26.1%	29.0%	-19.2%
CCCC(CCC)c1nc2ccncc2[nH]1	50.1µM*	?	?	?	-17.9%	-12.0%
S=c1nc(-c2ccccc2)[nH]n1-c1ccccc1	?	22.4µM*	-36.6%	?	?	39.8µM*
Cc1ccc(NC(=O)CN(C)C(=O)CCc2ncc(-c3ccccc3)o2)cc1	/	/	/	/	10.2%	/
CCC(C)(C)n1nnnc1C(c1cc2cc(OC)c(OC)cc2[nH]c1=O)N1CCc2ccccc21 (centres undefined)	44.7µM*	?	-15.0%	-6.3%	1.1%	-1.6%
Cc1nn(C)c2nc(NCCC(=O)N3CCCC3)sc12	/	/	/	/	8.5%	/
COC(=O)CSc1nc2ccsc2c(=O)n1C	/	/	/	/	9.1%	/
O=C(Nc1nc(-c2ccc3ccccc3c2)cs1)c1ccc[n+]([O-])c1	/	/	/	/	-8.1%	/
O=C(N/N=C/c1ccc(O)c(O)c1O)/C(=C/c1ccc([N+](=O)[O-])cc1)NC(=O)c1ccccc1	1.58µM*	31.6µM*	?	25.1µM*	?	44.7µM*
Cn1c(=O)c2[nH]c(CN3CCCCC3)nc2n(C)c1=O	/	3.98µM*	/	?	-19.4%	/
NC(=O)C1CCN(c2nc(-c3ccc(F)cc3)cs2)CC1	-24.2%[12.7 µM]	-18.4%	56.2µM*!	28.8%	-2.0%	/
Cc1cc(=O)n(C)c(=O)n1CCCCCCN1CCCC1	11.2µM*	3.16µM*	?	?	?	-10.8%
SMILES	G9a block	JMJD2A Tudor inh	BAZ2B inh	HP1b chromo inh	12-LOX inh	Sfp inh
CCn1c(SCC(=O)NCc2ccco2)nnc1-c1cccs1	?	-17.9%	?	29.7%	-10.3%	14.1µM*
CCc1ccc(N2CC(C(=O)N/N=C/c3ccccc3OC)CC2=O)cc1 (centres undefined)	0.7%	?	-0.3%	23.6%	-4.0%	-0.3%
NC(=O)C1CCN(c2nc(-c3cccnc3)cs2)CC1	-3.9%[12.7 µM]	79.4µM*	-2.9%	38.5%	?	/
COc1cccc(-c2ccc(NC(=O)C3CCCN(C(=O)CC(F)(F)F)C3)cc2)c1 (centres undefined)	/	/	/	/	32.5%	/
CN(C)C(CNC(=O)CCc1ncc(-c2ccccc2)o1)c1ccco1 (centres undefined)	/	/	/	/	34.3%	/
Cc1ccc(C(=O)OCC(=O)NCc2ccc3c(c2)OCO3)cc1F	/	/	/	/	3.8%	/
COc1ccc(-c2nc(C)nc3c2CN(C(=O)c2ccc(C(F)(F)F)cc2)CC3)cc1	/	/	/	/	7.4%	/
CN1CCN(Cc2nc3c([nH]2)c(=O)[nH]c(=O)n3C)CC1	?	10µM*	-3.7%	-2.3%	?	-24.7%
Cc1c(NC2=C(Cl)C(=O)N(c3ccccc3Cl)C2=O)c(=O)n(-c2ccccc2)n1C	39.8µM*	?	-38.0%	1.7%	?	50.1µM*
CC(=O)N1CCN(C(=S)c2ccc(Cl)cc2)CC1	25.1µM*	-6.6%	40.8%	?	1.8%	7.08µM*
N=c1c2c3c(sc2nc2n1CCCCC2)CCCCC3	50.1µM*	9.5%	7.5%	23.5%	0.0%	-18.8%
CCOC(=O)c1ccc2c(c1)n(CCCS(=O)(=O)[O-])c(/C=C/c1ccc(Cl)cc1)[n+]2CC	/	2.8%	0.4%	18.9%	10.8%	16.0%
Cc1ccc2occ(CC(=O)N(Cc3ccc(N(C)C)cc3)C3CCS(=O)(=O)C3)c2c1 (centres undefined)	10µM*	?	44.7µM*	-18.6%	0.4%	/
O=C(NNC(=O)c1ccccc1F)c1ccc(-c2ccccc2Cl)o1	/	/	/	/	9.8%	/
O=C(CN1C(=O)N/C(=C\c2cccn2-c2cccc(C(=O)O)c2)C1=O)Nc1ccccc1F	/	-17.8%	/	/	/	/
Cc1c(O)ccc(C(=O)CN2CCN(c3ccccc3)CC2)c1O	44.7µM*	2.3%	?	86.7%	?	10.4%
C=CCc1cccc2cc(C(=O)N3CCN(c4ccccn4)CC3)c(=O)oc12	?	-24.6%	-20.4%	-15.9%	-13.1%	-6.0%
